The record followed here is PubChem BioAssay (NCI).

Holding throughout (test): NCI-60 one-dose screen, 48 h (100 = growth as untreated, 0 = no growth, -100 = all killed)
Details in all cases: 10 µM unless noted

Assay [1] deals with NCI-H23 lung.
The subject of assay [2] is NCI-H226 lung.
Assay [3] has as its system NCI-H322M lung.
Assay [4] relates to HOP-62 NSCLC.
For assay [5], the system named is NCI-H460 lung.
Assay [6] concerns HOP-92 NSCLC.
The subject of assay [7] is NCI-H522 lung.
Assay [8] has as its system A549/ATCC NSCLC.
Assay [9] relates to 786-0 renal.
Assay [10] deals with COLO 205 colon.
The subject of assay [11] is DU-145 prostate.
The test system of assay [12] is MALME-3M melanoma.
The subject of assay [13] is MDA-MB-231 breast.
Assay [14] has as its system RXF 393 renal.
For assay [15], the system named is SF-268 CNS.
For assay [16], the system named is SF-295 CNS.
The test system of assay [17] is SF-539 CNS.
Assay [18] relates to UACC-257 melanoma.
Assay [19] deals with M14 melanoma.
The test system of assay [20] is K-562 leukemia.

The panel holds about 83,000 compounds, 20% with a hit somewhere; the sample as a whole holds those more often.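 Results are percent growth after 48 hours of single-concentration exposure. 100 means growth as in untreated cells, lower positive values show inhibition; negative values down to -100 show cell death.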 Values without a mark were called inactive. Calls of active or inactive are those of the source. How the source made its calls: active means growth percent below 10; inactive means the rest.

As to `CCN1C(=O)N(CC)C2Nn3c(s/c(=C\c4ccc(OC)cc4)c3=O)=NC21` (configuration not stated), the growth in assay [1] is 76.3%; in [2], 85.1%; in assay [3], 82.6%; in [4], 55.8%; in assay [5] it was 32.2%; in assay [6] it was 75.4%. The growth in [7] was 12.2%; in assay [8] it was 50.7%; in assay [9], 34.6%; in assay [10], 31.7%; in assay [11] it was 67.3%; in [12] it was 54.1%. The growth was 61.4% in assay [13]; 56.2% in assay [14]; 63.1% in assay [15]; 44.1% in assay [16]; 42.9% in assay [17]; 45% in [18]. Further, the growth in assay [19] was 39.8%.
For `COc1cc(-c2n/c(=C\c3c(O)[nH]c4ccc(Cl)cc34)cc3c2=Nc2ccccc2-3)ccc1F`, the growth is 17.2% in assay [1]; 60.5% in assay [2]; 66.5% in [3]; 3.23% (active) in [4]; 0.147% (active) in assay [5]; -26.3% (active) in assay [6]. Moreover, the growth was 3.18% (active) in [7]; -52.2% (active) in [8]; -56.8% (active) in assay [9]; -36.4% (active) in [11]; 13.4% in [20]; -66.4% (active) in [12]. Also, the growth was -7.94% (active) in assay [13]; -78.7% (active) in assay [14]; -40.1% (active) in assay [15]; 43.1% in assay [16]; 54.6% in [17]; 58.1% in assay [18]. Moreover, the growth in [19] was 14%.
Consider `COc1cc2oc(-c3cccc(C(=O)Nc4ccc(Cl)cc4)c3)cc(=O)c2c(O)c1OC`, for which the growth was 72.6% in [1]; 66.4% in assay [2]; 58.4% in [3]; 0.268% (active) in assay [4]; 20.5% in [5]; 10.5% in assay [6]. Moreover, the growth in assay [7] is 60.4%; in assay [8], 47.5%; in [9] it was 38.7%; in assay [11] it was 62.9%; in assay [20] it was 69.4%; in assay [12] it was 68.4%. The growth in assay [13] is 55.8%; in assay [14] it was 41.3%; in assay [15], 28.6%; in assay [16], 52%; in assay [17], 55%; in [18], 83.2%. The growth in [19] was 69.8%.
For `COc1ccc(-c2cnc3c(-c4cccc5cnccc45)cnn3c2)cc1`, the growth in assay [1] is 74.5%; in assay [2], 29.3%; in assay [3], 68.3%; in [4] it was 55.1%; in [5], 23.4%; in [6] it was 63%. Also, the growth in assay [7] was 48.3%; in assay [8] it was 39.8%; in assay [9] it was 29.4%; in assay [10] it was 67.8%; in assay [11] it was 69.9%; in assay [12] it was 45%. Besides, the growth in assay [13] is 37.8%; in [14] it was 48.7%; in assay [15], 92.7%; in [16], 62.5%; in [17], 2.09% (active); in assay [18], 88.7%. Further, the growth in [19] is 74.5%.
Turning to `CC(C)(C)c1cc(C=O)cc(C(C)(C)C)c1O`, the growth in assay [1] is 112%; in [2], 97.8%; in assay [3] it was 101%; in assay [4], 106%; in [5], 111%; in assay [6], 79.5%. The growth was 90.7% in [7]; 101% in assay [8]; 107% in [9]; 100% in assay [10]; 103% in assay [11]; 101% in assay [12]. In addition, the growth was 87.5% in [13]; 104% in assay [14]; 96.6% in [15]; 112% in [16]; 102% in assay [17]; 102% in assay [18]. In assay [19], the growth is 101%.
Consider `N#Cc1c(NC(=O)NCc2ccccc2)sc2c1CCCC2`, for which the growth in assay [1] is 29%; in assay [2], 29.5%; in assay [3] it was 42.2%; in assay [4] it was 40.2%; in assay [5], 2.62% (active); in assay [6] it was 42%. The growth in assay [7] was 21.9%; in assay [8], 28.5%; in assay [9], 35.6%; in assay [11], 10.1%; in [20] it was 14%; in assay [12], 47.5%. Moreover, the growth in [13] is 18.8%; in assay [14], 0.0173% (active); in assay [15] it was 46.9%; in assay [16], 21%; in [17], -1.85% (active); in assay [18] it was 68%. The growth in assay [19] was 10.6%.
Consider `CN(CCN(C)c1ccc(C(=N)N)cc1)c1ccc(C(=N)N)cc1`, for which the growth is 86.3% in [1]; 84% in assay [2]; 93.1% in [3]; 102% in [4]; 92% in assay [5]; 35% in assay [6]. Further, the growth in assay [7] is 92.4%; in assay [8], 103%; in assay [9] it was 107%; in [10], 134%; in assay [11] it was 98.9%; in assay [12], 57.9%. In addition, the growth was 91.3% in assay [13]; 118% in assay [14]; 109% in assay [15]; 94.1% in assay [16]; 93.2% in assay [17]; 92.6% in assay [18]. For the same compound, the growth in [19] is 103%.
Regarding `O=S(=O)(NCCNc1nccc(-c2c(-c3cccc(F)c3)nc3sccn23)n1)c1ccc(Cl)cc1`, the growth in [1] is 74.9%; in assay [2], 49.3%; in assay [3] it was 65.5%; in assay [4], 82.6%; in assay [5], 30.1%; in [6] it was 76.6%. Also, the growth was 68.2% in assay [7]; 32.1% in assay [8]; 51.3% in assay [9]; 54.2% in assay [11]; 41.3% in [20]; 82.6% in [12]. Also, the growth in assay [13] was 91.1%; in assay [14], 69%; in assay [15] it was 52.9%; in assay [16] it was 63.7%; in assay [17] it was 82.5%; in assay [18], 88.7%. Further, in [19], the growth is 56.6%.
